Screens deposited in PubChem by Sanford-Burnham Center for Chemical Genomics.
The entries come from a sample that favours hits as a whole.
Artemis endo inh = inhibitors of human Artemis endonuclease activity. Q96SD1. recombinant Artemis, quenched FAM hairpin cleavage fluorescence. inhibition, % at 10 µM. 30,000 compounds, 0.78% hits. AID 686954;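 active means at 10 µM dose, at least 30% inhibition, measured as corrected fluorescence normalized to stimulator and neutral control wells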
Target sequence (Q96SD1 whole entry, looked up): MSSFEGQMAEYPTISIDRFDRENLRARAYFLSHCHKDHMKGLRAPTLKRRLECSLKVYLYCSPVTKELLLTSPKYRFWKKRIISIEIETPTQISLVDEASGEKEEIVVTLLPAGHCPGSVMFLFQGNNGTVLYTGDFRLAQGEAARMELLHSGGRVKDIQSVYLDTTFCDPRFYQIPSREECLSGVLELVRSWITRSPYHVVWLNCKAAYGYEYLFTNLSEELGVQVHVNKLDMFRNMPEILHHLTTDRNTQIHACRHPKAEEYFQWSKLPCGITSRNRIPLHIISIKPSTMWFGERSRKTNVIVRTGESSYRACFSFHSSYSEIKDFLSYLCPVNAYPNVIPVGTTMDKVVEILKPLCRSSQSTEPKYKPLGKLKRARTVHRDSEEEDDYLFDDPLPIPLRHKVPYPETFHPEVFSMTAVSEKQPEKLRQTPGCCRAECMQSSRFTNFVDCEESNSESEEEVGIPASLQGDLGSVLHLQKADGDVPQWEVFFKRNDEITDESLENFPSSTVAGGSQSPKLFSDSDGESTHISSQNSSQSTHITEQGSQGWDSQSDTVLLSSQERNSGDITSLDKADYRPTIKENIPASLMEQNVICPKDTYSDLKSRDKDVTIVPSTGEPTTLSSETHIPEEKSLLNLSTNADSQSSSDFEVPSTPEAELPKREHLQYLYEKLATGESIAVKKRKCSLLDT
Hits are given with their value.

`O=C(N/N=C\c1ccc(COc2ccc([N+](=O)[O-])cc2)o1)c1ccc(Cl)cc1` gave Artemis endo inh inactive.
For Cc1cccc(-n2cnc3c(c2=O)c2nc4ccccc4nc2n3Cc2ccco2)c1 the results were Artemis endo inh inactive.
For COc1ccccc1Nc1nc(C)cc(C)c1C(N)=O the results were Artemis endo inh inactive.
CCOC(=O)C(=O)/C(=C\N(C)C)c1onc(-c2c(F)cccc2Cl)c1C(=O)OC was read as Artemis endo inh inactive.
`c1ccc(CN2CCN(c3nc(-c4ccccc4)nc4ccccc34)CC2)cc1` gave Artemis endo inh inactive.
O=C(O)CC(C(=O)O)N1C(=O)/C(=C/c2ccc(-c3nc4ccccc4s3)o2)SC1=S (centres undefined) was read as Artemis endo inh 64.3.
`Oc1ccc2ccccc2c1C=Nc1ccccc1-c1nc2ccccc2[nH]1` gave Artemis endo inh inactive.
Screening Cc1cc(C(=O)CN2C(=O)c3cccc(N)c3C2=O)c(C)n1Cc1cccs1 returned Artemis endo inh inactive.
`O=C(O)c1ccccc1C(=O)c1cccs1` gave Artemis endo inh inactive.
CC12CCC(C(=O)N3CCc4ccccc43)(CC1=O)C2(C)C (centres undefined) was read as Artemis endo inh inactive.
For COc1ccc(C=O)cc1CSc1nnc(COc2cccc3cccnc23)o1 the results were Artemis endo inh inactive.
Screening Nn1c(SCC(=O)N2CCN(S(=O)(=O)c3ccc(Cl)cc3)CC2)nnc1-c1cccs1 returned Artemis endo inh inactive.
Screening CCC(SC1=N/C(=C/c2ccccc2OC)C(=O)N1c1ccccc1)C(=O)Nc1cc(C)on1 (centres undefined) returned Artemis endo inh inactive.
For COC(=O)c1cc(-c2c[nH]c3ccccc23)n[nH]1 the results were Artemis endo inh inactive.
Screening CCOc1ccc(C(=O)Nc2ccc(N3CCCC3)cc2)cc1 returned Artemis endo inh inactive.
CCn1cc(/C=N/N=C2\CCC3C4CCc5cc(O)ccc5C4CC[C@]23C)c(C)n1 (some centres undefined) was read as Artemis endo inh inactive.
`CCS(=O)(=O)N1CCN(c2ccc([N+](=O)[O-])c(N3CCOCC3)c2)CC1` gave Artemis endo inh inactive.
`Cn1cc(C(=O)c2ccc(Cl)cc2Cl)cc1C(=O)N/N=C(\N)COc1cccc(C(F)(F)F)c1` gave Artemis endo inh inactive.
O=c1[nH]c(-c2ccccn2)nc2ccccc12 was read as Artemis endo inh inactive.
O=C1c2ccccc2C(=O)N1CSc1nnc2c3ccccc3n(CCc3ccccc3)c2n1 was read as Artemis endo inh inactive.
COc1cccc(/C=N/NC(=O)c2c(-c3ccccc3)noc2C)c1O was read as Artemis endo inh inactive.
For COC(=O)CN(C(=O)CSc1nnc(-c2cccc(OC)c2)o1)c1ccc(OC)cc1 the results were Artemis endo inh 34.
For COc1ccc(NS(=O)(=O)c2ccc3oc(SC4CCOC4=O)nc3c2)cc1 (centres undefined) the results were Artemis endo inh inactive.
`CCOC(=O)C(=O)Nc1nnc(CCc2ccccc2)s1` gave Artemis endo inh inactive.
`COc1ccc(-c2nnc(SCC(=O)NC(C)C)n2CC2CCCO2)cc1OC` (centres undefined) gave Artemis endo inh inactive.
Screening CCOc1ccc(S(=O)(=O)N2CCN(C(=O)c3sccc3C)CC2)cc1 returned Artemis endo inh inactive.
Screening Cc1ccc(C(=O)c2ccccc2C(=O)O)s1 returned Artemis endo inh inactive.
Screening CC(=O)N(C)/C=C1\Sc2ccccc2C1=O returned Artemis endo inh inactive.
Screening COc1ccc(-n2c(SCC(=O)Nc3sc4c(c3C#N)CCCC4)nnc2-c2ccccc2OC)cc1 returned Artemis endo inh inactive.
c1ccc(-c2cn3c(n2)SCC3)cc1 was read as Artemis endo inh inactive.
`COc1ccccc1-n1c(=O)oc2ccc(Cl)cc2c1=O` gave Artemis endo inh inactive.
`N#Cc1c(NC(=O)CSc2nnc(-c3ccco3)n2-c2ccccc2)sc2c1CCC2` gave Artemis endo inh 36.
CCOC(=O)N1CCN(c2nc3ccccc3nc2C(C#N)S(=O)(=O)c2ccc(C)cc2)CC1 (centres undefined) was read as Artemis endo inh 33.
CSc1cc(C)n(-c2ccccc2)c(=S)c1C(C)=O was read as Artemis endo inh inactive.
Screening COc1ccc(C(=O)CSc2nnc(-c3ccccc3)o2)cc1 returned Artemis endo inh inactive.
For O=C(Nc1cccc2nsnc12)c1ccc(F)cc1 the results were Artemis endo inh inactive.
Screening Brc1ccc(-c2cn3nc4c(nc3n2)CCCC4)cc1 returned Artemis endo inh 31.
COC(=O)c1cc(NC(=O)c2ccccc2)c(=O)oc1C/C=N\OCc1ccc(Cl)cc1Cl was read as Artemis endo inh inactive.
Screening Cc1ccc(S(=O)(=O)N(CC(=O)NCc2ccco2)Cc2ccccc2F)cc1 returned Artemis endo inh inactive.
O=C(c1c(F)cccc1F)N(Cc1ccccn1)C1CC1 was read as Artemis endo inh inactive.
`Cc1cc(/C=N/n2cnnc2)c(C)n1-c1ccc(OCc2ccc(Cl)cc2Cl)cc1` gave Artemis endo inh 42.2.
COc1cc(/C=N\NC(=O)Cn2nnc3ccccc32)cc(OC)c1OC was read as Artemis endo inh inactive.
Screening COc1ccc(-c2ccnc(SCC(=O)Nc3ccccn3)n2)cc1 returned Artemis endo inh inactive.
COCCNC(=O)c1ccc(CN2CCOCC2)cc1 was read as Artemis endo inh inactive.
`COc1ccccc1N/C(N)=N/c1nc(CSc2ccc(C)cc2)cc(=O)[nH]1` gave Artemis endo inh 30.
Screening CCCCn1c2nc3ccccc3nc2c2c(=O)n(CCC)cnc21 returned Artemis endo inh inactive.
`COc1cc(OC)cc(C(=O)NCCNC(=O)c2ccco2)c1` gave Artemis endo inh inactive.
O=C(O)CCN1C(=O)/C(=C/c2ccc(-c3nc4ccccc4s3)o2)SC1=S was read as Artemis endo inh inactive.
`CCC(C)c1ccc(OCCCCN2CCOCC2)cc1` (centres undefined) gave Artemis endo inh inactive.
O=C(CN(Cc1cccs1)C(=O)CNC(=O)c1ccco1)NC1CCCCC1 was read as Artemis endo inh inactive.
Cc1cc(/C=N/n2cnnc2)c(C)n1-c1cccc(Cl)c1 was read as Artemis endo inh inactive.
For Cc1ccc(N2C(=O)CC3(CC4C=CC3C4)C2=O)cc1 (centres undefined) the results were Artemis endo inh inactive.
`CCC(C)NS(=O)(=O)c1ccc(-c2csnn2)s1` (centres undefined) gave Artemis endo inh inactive.
CCn1c(SCC(=O)c2cc(OC)ccc2OC)nnc1C1CC1 was read as Artemis endo inh inactive.
`CCOc1ccc(/C(O)=C2/C(=O)C(=O)N(c3nc(C)c(C)s3)C2c2ccco2)cc1` (centres undefined) gave Artemis endo inh 42.8.
COc1ccc(C(=O)Nc2ccc(N3CCCC3)cc2)cc1 was read as Artemis endo inh 61.8.
`COc1cccc(/C=N/Nc2nc(Nc3ccccc3)nc(-n3nc(C)cc3C)n2)c1O` gave Artemis endo inh 96.
Screening C=CCOC(=O)C(C#N)c1nc2ccccc2nc1N1CCN(Cc2ccccc2)CC1 (centres undefined) returned Artemis endo inh inactive.
CCOC(=O)/C=c1\s/c(=C(\C#N)C(=O)OCC)n(-c2ccccc2)c1=O was read as Artemis endo inh 31.1.
Screening CCOc1ccc(/C(O)=C2\C(=O)C(=O)N(c3cc(C)on3)C2c2ccccc2OC)cc1 (centres undefined) returned Artemis endo inh inactive.
`c1ccc(-c2cn3nc4c(nc3n2)CCCC4)cc1` gave Artemis endo inh 34.
For CCCCCCn1cnc2c(c1=O)c1nc3ccccc3nc1n2/N=C/c1ccco1 the results were Artemis endo inh 32.
